Columns and labels:
Test in all cases: DAPPL (digital affinity profiling via proximity ligation, sequencing); 10 mM Tris-HCl pH 7.5, 50 mM NaCl, 1 mM DTT, 4% glycerol, room temperature, 30 min; GST-TFs on glutathione beads, 16-mer random dsDNA library, 0.1% formaldehyde crosslink after washing; high values mean tight binding
Conditions in all cases: protein: recombinant; tags: N-terminal GST; dsDNA, one strand shown
[1] = molecular target: T1, ERF (Homo sapiens, UniProt P50548 1-548)
T1 sequence: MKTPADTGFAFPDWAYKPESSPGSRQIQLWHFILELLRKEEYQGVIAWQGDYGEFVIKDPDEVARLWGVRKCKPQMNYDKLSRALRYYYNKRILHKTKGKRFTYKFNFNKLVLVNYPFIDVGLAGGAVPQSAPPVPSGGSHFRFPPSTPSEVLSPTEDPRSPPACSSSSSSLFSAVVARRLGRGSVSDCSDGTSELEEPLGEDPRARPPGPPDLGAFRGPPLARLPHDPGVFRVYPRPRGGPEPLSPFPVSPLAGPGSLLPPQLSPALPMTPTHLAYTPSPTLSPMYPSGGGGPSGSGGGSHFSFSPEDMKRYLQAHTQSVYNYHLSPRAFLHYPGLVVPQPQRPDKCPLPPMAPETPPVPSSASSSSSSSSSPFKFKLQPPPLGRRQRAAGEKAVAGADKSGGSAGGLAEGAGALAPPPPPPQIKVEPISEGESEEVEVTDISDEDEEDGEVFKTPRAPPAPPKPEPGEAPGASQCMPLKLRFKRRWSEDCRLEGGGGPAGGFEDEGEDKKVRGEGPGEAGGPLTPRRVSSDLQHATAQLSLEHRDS
In short: (§1)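 Binding signal is each hexamer's read frequency for a factor divided by its frequency in the tag-only sample. The factors were GST-fused human transcription factors from yeast, captured on glutathione beads, DNA-barcoded and pooled with that sample. Pools were incubated with 200 nmole of a random double-stranded 16-mer DNA library in Tris/NaCl/DTT/glycerol buffer at room temperature for 30 min, then washed, crosslinked with 0.1% formaldehyde, proximity-ligated with BsaI/T4 ligase (1 h, 37 °C), PCR-amplified and sequenced on an Illumina NextSeq500.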

[2] = molecular target: T2, ETV3L (Homo sapiens, UniProt Q6ZN32 1-361)
T2 sequence: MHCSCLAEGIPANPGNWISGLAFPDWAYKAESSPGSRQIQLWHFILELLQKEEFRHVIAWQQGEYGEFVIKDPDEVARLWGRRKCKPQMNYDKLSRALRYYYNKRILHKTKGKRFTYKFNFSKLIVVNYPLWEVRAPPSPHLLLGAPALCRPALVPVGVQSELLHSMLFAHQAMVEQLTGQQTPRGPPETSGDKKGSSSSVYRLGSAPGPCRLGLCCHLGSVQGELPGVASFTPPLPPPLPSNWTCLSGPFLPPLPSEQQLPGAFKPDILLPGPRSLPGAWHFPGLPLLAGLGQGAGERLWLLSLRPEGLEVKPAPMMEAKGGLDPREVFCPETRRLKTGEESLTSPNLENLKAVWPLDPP
In short: as §1

[3] = molecular target: T3, ETS2 (Homo sapiens, UniProt P15036 1-469)
T3 sequence: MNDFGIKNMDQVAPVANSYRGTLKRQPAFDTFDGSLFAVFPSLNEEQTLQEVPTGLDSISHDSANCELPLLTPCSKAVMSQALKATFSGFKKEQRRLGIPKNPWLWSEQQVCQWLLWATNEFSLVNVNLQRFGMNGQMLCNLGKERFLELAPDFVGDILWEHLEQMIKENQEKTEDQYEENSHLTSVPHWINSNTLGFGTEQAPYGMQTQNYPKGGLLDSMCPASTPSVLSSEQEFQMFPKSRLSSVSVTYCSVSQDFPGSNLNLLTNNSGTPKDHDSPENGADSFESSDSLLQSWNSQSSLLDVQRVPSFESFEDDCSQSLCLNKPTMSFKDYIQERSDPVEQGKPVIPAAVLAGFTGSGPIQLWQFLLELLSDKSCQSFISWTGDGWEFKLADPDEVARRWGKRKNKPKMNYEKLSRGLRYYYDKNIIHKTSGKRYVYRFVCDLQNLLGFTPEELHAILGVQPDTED
In short: as §1

[4] = molecular target: T4, SPDEF (Homo sapiens, UniProt O95238 1-335)
T4 sequence: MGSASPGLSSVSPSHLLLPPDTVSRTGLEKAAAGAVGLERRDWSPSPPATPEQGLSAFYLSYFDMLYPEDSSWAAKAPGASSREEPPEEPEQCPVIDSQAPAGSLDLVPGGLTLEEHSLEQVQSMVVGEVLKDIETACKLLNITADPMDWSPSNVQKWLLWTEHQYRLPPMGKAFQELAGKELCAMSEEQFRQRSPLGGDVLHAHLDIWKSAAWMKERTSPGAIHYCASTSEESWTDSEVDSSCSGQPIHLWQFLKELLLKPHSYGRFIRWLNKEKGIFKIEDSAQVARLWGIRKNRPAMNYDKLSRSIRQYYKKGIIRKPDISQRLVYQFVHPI
In short: as §1

[5] = molecular target: T5, ETV7 (Homo sapiens, UniProt Q9Y603 1-341)
T5 sequence: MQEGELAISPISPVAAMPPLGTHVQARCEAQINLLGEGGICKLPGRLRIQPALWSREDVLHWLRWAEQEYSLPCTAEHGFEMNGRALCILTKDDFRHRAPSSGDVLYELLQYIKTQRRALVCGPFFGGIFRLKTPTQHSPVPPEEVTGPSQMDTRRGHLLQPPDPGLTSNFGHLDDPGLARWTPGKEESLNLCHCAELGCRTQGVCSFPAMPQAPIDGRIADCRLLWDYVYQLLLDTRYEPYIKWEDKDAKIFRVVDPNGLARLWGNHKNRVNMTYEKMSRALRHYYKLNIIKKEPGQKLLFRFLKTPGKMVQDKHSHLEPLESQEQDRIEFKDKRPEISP
In short: as §1

[6] = molecular target: T6, ELF5 (Homo sapiens, UniProt Q9UKW6-2 1-255)
T6 sequence: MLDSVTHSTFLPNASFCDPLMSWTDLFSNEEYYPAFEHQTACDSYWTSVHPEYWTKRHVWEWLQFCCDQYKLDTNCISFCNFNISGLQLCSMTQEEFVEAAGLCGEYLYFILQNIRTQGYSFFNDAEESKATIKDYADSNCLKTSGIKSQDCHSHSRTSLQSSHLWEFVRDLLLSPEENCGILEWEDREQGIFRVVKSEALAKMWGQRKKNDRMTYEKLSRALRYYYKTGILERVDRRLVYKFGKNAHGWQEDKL
In short: as §1

[7] = molecular target: T7, ETV3 (Homo sapiens, UniProt P41162-2 1-143)
T7 sequence: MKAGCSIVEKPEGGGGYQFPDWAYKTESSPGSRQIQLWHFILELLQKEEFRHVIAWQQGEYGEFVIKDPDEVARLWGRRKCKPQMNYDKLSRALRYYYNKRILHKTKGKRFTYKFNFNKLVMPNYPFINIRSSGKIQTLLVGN
In short: as §1

[8] = molecular target: ETV6 (Homo sapiens, UniProt P41212 1-452)
In short: as §1

ETV6, sequence (P41212 whole entry): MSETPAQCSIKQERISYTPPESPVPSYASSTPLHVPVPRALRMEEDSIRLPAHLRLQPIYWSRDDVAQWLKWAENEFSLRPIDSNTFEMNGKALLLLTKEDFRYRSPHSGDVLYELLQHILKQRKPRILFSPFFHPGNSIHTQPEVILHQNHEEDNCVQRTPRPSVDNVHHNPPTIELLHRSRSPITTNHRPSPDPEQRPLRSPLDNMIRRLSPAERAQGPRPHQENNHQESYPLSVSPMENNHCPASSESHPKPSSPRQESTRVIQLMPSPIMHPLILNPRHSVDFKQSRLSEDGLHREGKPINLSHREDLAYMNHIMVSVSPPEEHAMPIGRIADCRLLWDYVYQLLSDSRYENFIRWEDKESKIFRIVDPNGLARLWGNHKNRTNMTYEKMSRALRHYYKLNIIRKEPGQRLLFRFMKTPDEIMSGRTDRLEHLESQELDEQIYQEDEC

Sequence | binding signal [1] | binding signal [2] | binding signal [3] | binding signal [4] | binding signal [5] | binding signal [6] | binding signal [7] | binding signal [8]
ATGCCC | 1.31 fold enrichment (6-mer frequency, TF over GST control) | 1.26 fold enrichment (6-mer frequency, TF over GST control) | 1.29 fold enrichment (6-mer frequency, TF over GST control) | 1.36 fold enrichment (6-mer frequency, TF over GST control) | 1.45 fold enrichment (6-mer frequency, TF over GST control) | 1.27 fold enrichment (6-mer frequency, TF over GST control) | 1.32 fold enrichment (6-mer frequency, TF over GST control) | 1.35 fold enrichment (6-mer frequency, TF over GST control)
TTTCAA | 1.22 fold enrichment (6-mer frequency, TF over GST control) | 1.28 fold enrichment (6-mer frequency, TF over GST control) | 1.24 fold enrichment (6-mer frequency, TF over GST control) | 1.16 fold enrichment (6-mer frequency, TF over GST control) | 1.3 fold enrichment (6-mer frequency, TF over GST control) | 1.26 fold enrichment (6-mer frequency, TF over GST control) | 1.31 fold enrichment (6-mer frequency, TF over GST control) | 1.21 fold enrichment (6-mer frequency, TF over GST control)
ATTCTT | 1.3 fold enrichment (6-mer frequency, TF over GST control) | 1.46 fold enrichment (6-mer frequency, TF over GST control) | 1.41 fold enrichment (6-mer frequency, TF over GST control) | 1.34 fold enrichment (6-mer frequency, TF over GST control) | 1.54 fold enrichment (6-mer frequency, TF over GST control) | 1.4 fold enrichment (6-mer frequency, TF over GST control) | 1.48 fold enrichment (6-mer frequency, TF over GST control) | 1.46 fold enrichment (6-mer frequency, TF over GST control)
CGGTCT | 1.21 fold enrichment (6-mer frequency, TF over GST control) | 1.15 fold enrichment (6-mer frequency, TF over GST control) | 1.16 fold enrichment (6-mer frequency, TF over GST control) | 1.09 fold enrichment (6-mer frequency, TF over GST control) | 1.11 fold enrichment (6-mer frequency, TF over GST control) | 1.1 fold enrichment (6-mer frequency, TF over GST control) | 1.22 fold enrichment (6-mer frequency, TF over GST control) | 1.09 fold enrichment (6-mer frequency, TF over GST control)
CATCAC | 1.17 fold enrichment (6-mer frequency, TF over GST control) | 1.07 fold enrichment (6-mer frequency, TF over GST control) | 1.12 fold enrichment (6-mer frequency, TF over GST control) | 1.15 fold enrichment (6-mer frequency, TF over GST control) | 1.08 fold enrichment (6-mer frequency, TF over GST control) | 1.11 fold enrichment (6-mer frequency, TF over GST control) | 1.13 fold enrichment (6-mer frequency, TF over GST control) | 1.13 fold enrichment (6-mer frequency, TF over GST control)
ACCCAA | 1.13 fold enrichment (6-mer frequency, TF over GST control) | 1.13 fold enrichment (6-mer frequency, TF over GST control) | 1.04 fold enrichment (6-mer frequency, TF over GST control) | 1.04 fold enrichment (6-mer frequency, TF over GST control) | 1.14 fold enrichment (6-mer frequency, TF over GST control) | 1.06 fold enrichment (6-mer frequency, TF over GST control) | 1.01 fold enrichment (6-mer frequency, TF over GST control) | 1.09 fold enrichment (6-mer frequency, TF over GST control)
CCATCT | 1.41 fold enrichment (6-mer frequency, TF over GST control) | 1.35 fold enrichment (6-mer frequency, TF over GST control) | 1.35 fold enrichment (6-mer frequency, TF over GST control) | 1.11 fold enrichment (6-mer frequency, TF over GST control) | 1.33 fold enrichment (6-mer frequency, TF over GST control) | 1.27 fold enrichment (6-mer frequency, TF over GST control) | 1.25 fold enrichment (6-mer frequency, TF over GST control) | 1.25 fold enrichment (6-mer frequency, TF over GST control)
AACATG | 1.21 fold enrichment (6-mer frequency, TF over GST control) | 1.17 fold enrichment (6-mer frequency, TF over GST control) | 1.14 fold enrichment (6-mer frequency, TF over GST control) | 1.11 fold enrichment (6-mer frequency, TF over GST control) | 1.05 fold enrichment (6-mer frequency, TF over GST control) | 1.15 fold enrichment (6-mer frequency, TF over GST control) | 1.11 fold enrichment (6-mer frequency, TF over GST control) | 1.25 fold enrichment (6-mer frequency, TF over GST control)

— paper PMC7862700, “An all-to-all approach to the identification of sequence-specific readers for epigenetic DNA modifications on cytosine”
